{"source": "PubChem BioAssay AID1645860", "about": "(Buhrlage Lab, Dana-Farber Cancer Institute and Novartis …, 2021)", "note": "The campaign covered roughly 47,000 compounds. About 2,500 (5.3%) were called active. The sample holds actives, similar compounds and a random draw of the others, so the mix is not that of the screen. Unmarked numbers belong to inactive results. Rule as the data show it: active = inhibition above about 30%; inactive = the rest.", "data": [{"biological_target": "Ubiquitin carboxyl-terminal hydrolase 30 (Homo sapiens) (UniProt Q70CQ3)", "sequence (Q70CQ3 whole entry, looked up)": "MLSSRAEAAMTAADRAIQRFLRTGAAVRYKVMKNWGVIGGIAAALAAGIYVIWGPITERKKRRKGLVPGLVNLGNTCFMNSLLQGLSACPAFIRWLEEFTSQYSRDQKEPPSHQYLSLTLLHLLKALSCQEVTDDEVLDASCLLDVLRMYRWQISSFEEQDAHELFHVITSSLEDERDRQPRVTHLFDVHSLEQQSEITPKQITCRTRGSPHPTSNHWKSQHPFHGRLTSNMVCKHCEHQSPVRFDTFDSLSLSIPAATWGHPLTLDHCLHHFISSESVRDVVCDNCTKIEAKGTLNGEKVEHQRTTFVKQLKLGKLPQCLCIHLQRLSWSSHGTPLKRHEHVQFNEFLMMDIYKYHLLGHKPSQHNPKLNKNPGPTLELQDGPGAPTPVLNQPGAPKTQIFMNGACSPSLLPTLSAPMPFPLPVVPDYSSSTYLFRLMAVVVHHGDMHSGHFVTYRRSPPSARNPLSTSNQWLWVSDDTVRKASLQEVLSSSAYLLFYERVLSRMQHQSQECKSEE", "experiment": "inhibitors of human USP30 deubiquitinase (AID 1645860)", "conditions": "purified USP30, Ub-rhodamine cleavage fluorescence; at 25 µM; stronger effect = higher value", "values": [{"smiles": "COc1cccc(C(=O)Nc2nccn(-c3cccc(F)c3)c2=O)c1", "inhibition": "0.051%"}, {"smiles": "Cc1cnc(N2CCC3(CC(=O)N(c4cccnc4)C3)C2)nc1", "note": "(stereo not drawn)", "inhibition": "-20.9%"}, {"smiles": "COc1ccc(-c2nn(-c3ccccc3)cc2C(=O)N2CCCCC2)cc1", "inhibition": "-1.66%"}, {"smiles": "C[C@@H]1O[C@@H](OC2[C@H](Oc3cc(O)c4c(c3)OC(c3ccc(O)cc3)CC4=O)O[C@H](CO)[C@@H](O)[C@@H]2O)[C@H](O)[C@H](O)[C@H]1O", "note": "(stereo partly drawn)", "inhibition": "33% (active)"}, {"smiles": "COc1cc(O)ccc1CN1CCCC12Cc1ccccc1CNC2=O", "note": "(stereo not drawn)", "inhibition": "-28%"}, {"smiles": "Cc1ccc(-c2cc(C(F)F)n3ncc(C(=O)NCC(C)C)c3n2)cc1", "inhibition": "38.7% (active)"}, {"smiles": "COc1ccc(SCc2nc(N)nc(Nc3ccccc3)n2)cc1", "inhibition": "-33%"}, {"smiles": "Cc1nn(-c2ccccc2)c(C)c1S(=O)(=O)N1CCN(c2ccccn2)CC1", "inhibition": "-17.2%"}, {"smiles": "O=C(Cn1c(=O)n(Cc2ccc3c(c2)OCO3)c(=O)c2cccnc21)Nc1ccc(F)cc1", "inhibition": "21.5%"}, {"smiles": "Cc1ccccc1-c1nc(-c2cn(CC(=O)Nc3ccccc3)cn2)no1", "inhibition": "-44.4%"}, {"smiles": "Cc1ccc(CNC(=O)c2nc(-c3cn(-c4ccc(Br)cc4)nc3C)no2)o1", "inhibition": "30.2% (active)"}, {"smiles": "CC(C)Cc1cc(C(=O)N2CCOC(c3nccnc3N)C2)n(C)n1", "note": "(stereo not drawn)", "inhibition": "10.1%"}, {"smiles": "CC(=O)Nc1ccc(S(=O)(=O)N2CCC(CN3CCCC(C)C3)CC2)cc1", "note": "(stereo not drawn)", "inhibition": "-7.71%"}, {"smiles": "c1cc(CNCc2ccc3c(c2)OCO3)ccn1", "inhibition": "0.888%"}, {"smiles": "Cc1ccc(NC(=O)C(OC(=O)c2ccc(S(=O)(=O)N3CCCC3)cc2)c2ccccc2)cc1", "note": "(stereo not drawn)", "inhibition": "0.818%"}, {"smiles": "CSc1cccc(NC(=O)COc2ccc(C(=O)c3ccccc3)cc2)c1", "inhibition": "-4.48%"}, {"smiles": "Cc1cc(C)nc(N(C(=O)C2CC2)c2ccc(OC(F)(F)F)cc2)n1", "inhibition": "-22.9%"}, {"smiles": "O=c1ccc(-c2nc(-c3cnccn3)no2)cn1Cc1ccccc1C(F)(F)F", "inhibition": "41.2% (active)"}, {"smiles": "C=C(NC(=O)C(=C)NC(=O)c1csc(C2=N[C@@H]3c4csc(n4)[C@H]4NC(=O)c5csc(n5)[C@H]([C@](C)(O)[C@@H](C)O)NC(=O)C5CSC(=N5)/C(=C/C)NC(=O)C([C@@H](C)O)NC(=O)c5csc(n5)[C@]3(CC2)NC(=O)[C@H](C)NC(=O)C(=C)NC(=O)[C@H](C)NC(=O)C([C@@H](C)CC)NC2C=Cc3c(C(C)O)cc(nc3[C@H]2O)C(=O)OC4C)n1)C(N)=O", "note": "(stereo partly drawn)", "inhibition": "-88.3%"}, {"smiles": "CCS(=O)(=O)N1CCc2c(nc(C3CCCN3)nc2NC)C1", "note": "(stereo not drawn)", "inhibition": "-56.6%"}, {"smiles": "O=C(Cn1cnc2ccccc21)N1CCCc2ccccc21", "inhibition": "-7.37%"}, {"smiles": "O=C(Nc1ccc(C(F)(F)F)cc1)N1CCc2[nH]cnc2C1c1ccncc1", "note": "(stereo not drawn)", "inhibition": "13%"}, {"smiles": "CC(=O)Nc1onc(C)c1-c1ccc(C)c(S(=O)(=O)Nc2ccccc2)c1", "inhibition": "-17.6%"}, {"smiles": "CC(CCc1ccccc1)NC(=O)/C=C/c1cccc([N+](=O)[O-])c1", "note": "(stereo not drawn)", "inhibition": "34.1% (active)"}, {"smiles": "COc1ccc(C2(C(=O)Nc3cccnc3)CCOCC2)cc1", "inhibition": "-2.08%"}, {"smiles": "CC(C)=CCc1cc(O)ccc1O", "inhibition": "0.263%"}, {"smiles": "O=C1CNC(=O)N1CC(O)Cn1c2ccc(Br)cc2c2cc(Br)ccc21", "note": "(stereo not drawn)", "inhibition": "6.98%"}, {"smiles": "Cc1c(OCc2ccccc2)noc1C1CCN(CC(N)=O)CC1", "inhibition": "6.2%"}, {"smiles": "Oc1cccc2nc3c(O)cccc3nc12", "inhibition": "55.9% (active)"}, {"smiles": "COc1cccc(NC(=O)CSc2nc(-c3ccco3)nc3cc(=O)[nH]n23)c1", "inhibition": "-50.3%"}, {"smiles": "C=C1CCC2[C@](C)(CCC[C@]2(C)C(=O)OC)[C@H]1CCc1ccoc1C[N+](C)(C)Cc1ccccc1", "note": "(stereo partly drawn)", "inhibition": "72.7% (active)"}, {"smiles": "CC(C)Cc1cc(-c2nn3c(-c4ccccc4Cl)nnc3s2)n[nH]1", "inhibition": "40.6% (active)"}, {"smiles": "Cc1ccc(Cn2c(C)c(CNCCC3=CCCCC3)c(C(=O)O)c2C)cc1", "inhibition": "-1.85%"}, {"smiles": "CC(CNC(=O)c1csc(C(=O)N2CCCC2)n1)c1ccccc1", "note": "(stereo not drawn)", "inhibition": "-12%"}, {"smiles": "Cc1nc2ccccc2c(=O)n1CC(=O)N1CCCc2ccccc21", "inhibition": "17.4%"}, {"smiles": "Cn1ncc2c1CCCN(C(=O)Cc1ccccc1F)C2", "inhibition": "10.7%"}, {"smiles": "CNC(=O)c1sc2nccnc2c1C1CCN(C(=O)c2cccc(F)c2)CC1", "inhibition": "13.3%"}, {"smiles": "CSCc1c(C)noc1-c1cc(C)on1", "inhibition": "8.31%"}, {"smiles": "COc1cccc(NC(=O)c2nnn(Cc3nc(-c4cccc(C)c4)oc3C)c2N)c1", "inhibition": "-2.05%"}, {"smiles": "COc1cccc(C(=O)N[C@@H]2C[C@@H](Oc3ccccc3)[C@H](O)[C@H]2O)c1", "inhibition": "26.7%"}, {"smiles": "Cc1cccc(NC(=O)Cn2c(C)ccc(NC(=O)Nc3cccc(C)c3)c2=O)c1", "inhibition": "34.8% (active)"}, {"smiles": "c1ccc(Cn2nnc3c(N4CCCCC4)ncnc32)cc1", "inhibition": "3.44%"}, {"smiles": "O=C(CN1C(=O)C2CCCC2=Nc2ccccc21)Nc1ccc(F)cc1F", "note": "(stereo not drawn)", "inhibition": "32.2% (active)"}, {"smiles": "CC1CCC(NC(=O)Cn2c(=O)[nH]c3ccccc3c2=O)CC1", "note": "(stereo not drawn)", "inhibition": "26.9%"}, {"smiles": "Cc1nc(Nc2ccc(NC(=O)c3ccco3)cc2)cc(N2CCCCC2)n1", "inhibition": "-38.5%"}, {"smiles": "Cc1nn(-c2cccc(F)c2)c2c1C(C(=O)c1cc3ccccc3o1)CC(=O)N2", "note": "(stereo not drawn)", "inhibition": "2.53%"}, {"smiles": "COc1ccccc1N(Cc1nc2nc(C)cc(C)n2n1)C(=O)c1ccccc1", "inhibition": "-0.203%"}, {"smiles": "O=C(CN1CCCC1c1ccc2c(c1)OCCCO2)NCCc1ccccc1F", "note": "(stereo not drawn)", "inhibition": "-52%"}, {"smiles": "COCC(=O)N1CCCCCC1C1CCN(c2nn3cc(C)nc3s2)CC1", "note": "(stereo not drawn)", "inhibition": "16.4%"}, {"smiles": "CNc1nc(C2CCNCC2)nc2c1CCN(S(=O)(=O)c1ccccc1Cl)C2", "inhibition": "-118%"}, {"smiles": "Cc1nc(C)n(CC2CCCCN2Cc2ncc(C(C)(C)C)o2)n1", "note": "(stereo not drawn)", "inhibition": "-97.5%"}, {"smiles": "Cc1ccc(Cc2nnc(C(=O)NC(C)c3ccccc3)o2)cc1", "note": "(stereo not drawn)", "inhibition": "-0.465%"}, {"smiles": "COC(=O)c1ccc(C2c3[nH]c4ccccc4c3C[C@H]3C(=O)N(CC4CCCO4)CC(=O)N23)cc1", "note": "(stereo partly drawn)", "inhibition": "-26.4%"}, {"smiles": "COc1ccc(-c2nc(-c3nnn(Cc4cccc(F)c4)c3C)no2)cc1", "inhibition": "8.22%"}, {"smiles": "Cc1ccc(NC(=O)CCC(=O)N(c2ccccc2)c2ccccc2)cc1Cl", "inhibition": "17.2%"}, {"smiles": "COc1ccc(-c2cc(=O)oc3c(C)c(OCc4ccccc4F)ccc23)cc1", "inhibition": "44% (active)"}, {"smiles": "COc1ccc(CC(=O)Nc2cnc(-c3ccccc3)nc2)cc1", "inhibition": "-102%"}, {"smiles": "Cc1nc2nc(NCc3ccccc3)[nH]n2c(=O)c1CCC(=O)N1CCC(C)CC1", "inhibition": "0.108%"}, {"smiles": "Cc1ccc(NC(=O)Cn2c(N3CCCC3)nc(C)cc2=O)cc1", "inhibition": "18.2%"}, {"smiles": "COc1ccccc1NC(=O)Nc1ccc(CCc2nc3ccccc3[nH]2)cc1", "inhibition": "-27.4%"}, {"smiles": "Cc1ccc(NC(=O)Cc2nc(-c3ccccc3)n[nH]2)cc1", "inhibition": "44.3% (active)"}, {"smiles": "COCCNc1nn2c(-c3ccc4ccccc4c3)cnc2s1", "inhibition": "30.2% (active)"}, {"smiles": "N#Cc1ccc(NC(=O)Nc2cccn(Cc3ccccc3F)c2=O)cc1", "inhibition": "11.4%"}, {"smiles": "Cc1cc(O)c(=O)cc2c1C[C@H]1CC(C)(C)/C=C/C[C@@]3(C)Oc4cc(=O)c(O)cc(C)c4C[C@@H]3C[C@H](O)[C@]1(C)O2", "inhibition": "-161%"}, {"smiles": "Cc1ccc(-n2cc(-c3noc(C(=O)Nc4ccc(F)cc4C)n3)nn2)cc1", "inhibition": "36.9% (active)"}, {"smiles": "CCN1CCN(c2ccc(NC(=O)c3cccc(C)c3)cn2)C1=O", "inhibition": "-23.3%"}, {"smiles": "CCOc1ccc2nc(NC(=O)CN3CCC(C(N)=O)CC3)sc2c1", "inhibition": "-1.04%"}, {"smiles": "Cc1ccc(-c2noc(-c3cccc(OCC(=O)N(C)C)c3)n2)cc1", "inhibition": "53.1% (active)"}, {"smiles": "CCN1CCC2(CC1)OC(=O)C(C)=C2C(=O)NCc1ccccc1OC", "inhibition": "3.07%"}, {"smiles": "CCc1noc(-c2c(C)cc(C)n2CC(=O)NCc2cccc(F)c2)n1", "inhibition": "19.8%"}, {"smiles": "Cc1cc(C)n(-c2ccc(C(=O)Nc3ccccc3C(C)C)nn2)n1", "inhibition": "34.9% (active)"}, {"smiles": "CC(=O)Nc1ccc(S(=O)(=O)N2CCC(CC(=O)NC(C)c3ccccc3)CC2)cc1", "note": "(stereo not drawn)", "inhibition": "31.5% (active)"}, {"smiles": "CN(C)c1ccc(CNC(=O)c2cc(CN3CCOCC3)on2)cc1", "inhibition": "22%"}, {"smiles": "C[C@]12C(=O)N(C3CC3)CC(=O)N1CC(c1ccccc1Cl)c1c2[nH]c2ccccc12", "note": "(stereo partly drawn)", "inhibition": "21.3%"}, {"smiles": "Cc1c(-c2noc(-c3cccc(N(C)C)c3)n2)nnn1Cc1cccc(F)c1", "inhibition": "-2.61%"}, {"smiles": "Cc1oc(-c2ccccc2)nc1C(=O)N(C)Cc1cccc(Cl)c1Cl", "inhibition": "-7.53%"}, {"smiles": "COc1ccc2[nH]c3c(c2c1)CCN1C(=O)N([C@@H](C)C(=O)NCC(=O)O)C(=O)[C@]31C", "inhibition": "-8.05%"}, {"smiles": "Cc1ccccc1-c1nc(-c2cccc(OCC(=O)N3CCOCC3)c2)no1", "inhibition": "44.8% (active)"}, {"smiles": "CC1CCN(C(=O)CSc2ccc3nnc(-c4cccc(F)c4)n3n2)CC1", "inhibition": "-0.05%"}, {"smiles": "Cc1ccc(C(C)C(=O)N2CCC(c3nc4ccccc4cc3C(N)=O)CC2)cc1", "note": "(stereo not drawn)", "inhibition": "-3.47%"}, {"smiles": "Cc1cccc(-c2cnc(C(O)c3ccc4c(c3)OCO4)[nH]2)c1", "note": "(stereo not drawn)", "inhibition": "-30.9%"}, {"smiles": "O=C1COc2ccccc2N1Cc1noc(-c2ccccc2)n1", "inhibition": "11.5%"}, {"smiles": "Cn1c(=O)c2c(ncn2CC(=O)OCc2cccc([N+](=O)[O-])c2)n(C)c1=O", "inhibition": "13.8%"}, {"smiles": "Cc1cc2oc(=O)cc(CN3CCN(Cc4ccccc4)CC3)c2cc1C", "inhibition": "3.27%"}, {"smiles": "COCCN1C(=O)CCc2cc(NS(=O)(=O)c3cc(C)cc(C)c3)ccc21", "inhibition": "-16.1%"}, {"smiles": "Cc1ccc(N(C)C(=O)C2CCC(=O)N2S(=O)(=O)c2ccccc2)cc1", "note": "(stereo not drawn)", "inhibition": "20.6%"}, {"smiles": "COC(=O)c1cc(NC(=O)c2cccnc2)ccc1N1CCOCC1", "inhibition": "-17.6%"}, {"smiles": "Cc1cncc(C(=O)N[C@@H]2CC[C@H]3Oc4ccccc4N[C@H]3[C@@H]2O)c1", "inhibition": "6.67%"}]}]}
